Sampled rows, rich in hits. Any-hit rate of the full collection: about 19%.
Cycloheximide cs – counter-screen for Shiga toxin inhibitors: cycloheximide protein synthesis inhibition; hit rate 12% among 300,000; max response, %; AID 2314; cell reporter, cycloheximide protein synthesis inhibition counterscreen; in the data active means max response mostly above about 13%, no sharp cut-off; inactive means mostly below about 14%; further: read at 38.3 µM for the half of the compounds with a filed dose; 0% is about no effect
MARV entry inh – inhibitors of Marburg virus binding or cell entry; Marburg virus pseudotyped entry inhibition, cell reporter; Potency, µM (top dose mostly 37.8 µM), for inactives: at the highest dose activity change, negative = inhibition, hits mostly inhibitors; hit rate 1.8% among 300,000; AID 540276; calls by dose curve; tested in HEK293 cells; further: potency means the concentration at half of the fitted maximal effect; on the % scale 0 is the no-effect control and ±100 the full control effect
Pf growth 48h – inhibits P. falciparum growth in the first generation, 48 h; P. falciparum luciferase growth in erythrocytes, 48 h; Potency, µM (top dose mostly 28.7 µM), without a hit: at the highest dose activity change, negative = inhibition, most hits filed as inhibitors; hit rate 5.9% among 310,000; AID 504832; further: potency means the concentration at half of the fitted maximal effect; on the % scale 0 is the no-effect control and ±100 the full control effect
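Compounds are pin-transferred into medium, infected erythrocytes (2% hematocrit, 0.1% parasitemia final) are added, and plates sit one parasite generation at 37 C in 5% CO2. Detection reagent is then added and luminescence measured.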
LASV entry inh – inhibitors of Lassa virus binding or cell entry. Lassa virus pseudotype entry inhibition, cell reporter. Potency, µM (series often up to 37.9 µM), inactives show at the top dose activity change, negative = inhibition, hits mostly inhibitors. hit rate 1.2% among 300,000; calls by dose curve; tested in HEK293 cells; further: potency means the concentration at half of the fitted maximal effect; on the % scale 0 is the no-effect control and ±100 the full control effect; nearly all actives have a fitted effect of over 50% in size
Pf growth 96h – P. falciparum growth inhibition at 96 hour, primary screen for plastid delayed-death inhibitors. P. falciparum luciferase reporter growth, 96 h. Potency, µM (series often up to 28.7 µM), without a hit: top-dose activity change, negative = inhibition, usual class: inhibitors. hit rate 6.9% among 320,000. AID 504834; further: potency means the concentration at half of the fitted maximal effect; on the % scale 0 is the no-effect control and ±100 the full control effect
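Erythrocytes infected with luciferase-expressing P. falciparum were dispensed at 2% hematocrit and 0.05% parasitemia (final), then incubated with compounds 96 hours at 37 C in 5% CO2. Luminescence after detection reagent addition reported growth.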
Shiga toxin inh – inhibitors of Shiga toxin in Vero cells; inhibition, % at 38.7 µM; AID 2315; hit rate 9.2% among 290,000; Vero cells, Shiga toxin protein synthesis inhibition reporter; in the data active means inhibition mostly above about 28%, no sharp cut-off; inactive means mostly below about 43%; further: 0% is about no effect
Starred values were filed as active, the others as inactive; i = inactive; ? = inconclusive; . = not tested or not shown; ! = a repeat was not active; [ ] = dose if it differs, or a comment. Unless noted, the call rests on the fitted dose curve; in most records, active means well fitted inhibition curve with a large enough effect; inconclusive means small, poorly fitted or top-dose-only effect, or another doubt; inactive means no such curve, though single readings can be large or run the other way.

SMILES	Cycloheximide cs	MARV entry inh	Pf growth 48h	LASV entry inh	Pf growth 96h	Shiga toxin inh
COc1ccc2nc(NC(=O)CSc3nc(C)cc(=O)[nH]3)sc2c1	27*	?	26%	12%	.	31
Cc1cc(N/N=C/c2cccc(F)c2)nc(NCc2ccccc2)n1	20*	16µM*	?	?	?	65*
Cc1ccc(OCCOc2ccc(Cl)cc2Cl)c([N+](=O)[O-])n1	52*	7%	62%	11%	72%	106*
COc1ccc(Br)cc1CSC(=N)N	-6	13µM*	?	0%[46.1 µM]	16%	-8
Cc1ccc(N/C=C/c2onc(C)c2[N+](=O)[O-])cc1	74*	.	103%	.	95%	117*
Cc1nnc(SCC(=O)N2CC(=O)Nc3ccccc32)n1-c1ccccc1	-2	?	13%	0%	-20%	-2
Cc1cccc(N2CC(C(=O)Nc3ccc4c(c3)OCCO4)CC2=O)c1C (configuration not stated)	11	0%[46.1 µM]	7%	-5%	24%	71*
Cc1ccc(S(=O)(=O)CCC(=O)OCC(=O)Nc2cc(S(=O)(=O)N3CCOCC3)ccc2Cl)cc1	.	-3%	.	0%	.	.
Cc1ccc(NC(=O)C2C3CCC(O3)C2C(=O)O)cc1Cl (configuration not stated)	-2	.	7%	.	13µM*	-3
O=C(Cc1ccccc1)NCCSCc1ccco1	12	4%	.	0%	91%	13
S=c1[nH]nc(CSc2nc3ccccc3s2)o1	3	0%	27%	-2%	.	-3
O=C(C(NS(=O)(=O)c1cccs1)c1ccccc1)N1CCN(c2ccccc2F)CC1 (configuration not stated)	10	?	?	7.3µM*	.	32
CC(Cc1ccccc1)NCc1ccccc1Cl (configuration not stated)	.	.	2%	.	15%	.
CC1CCCCC1NC(=O)Cn1nnc(-c2ccc(Cl)cc2)n1 (configuration not stated)	1	-3%	0%	4%	24%	2
COc1ccc(S(=O)(=O)N2CCCCCC2)cc1C(=O)N(C)CC(=O)Nc1ccccc1Cl	.	-18%	?	8%	-17%	.
COc1ccc(NC(C)=[N+](C)CCNS(=O)(=O)c2ccc(Cl)cc2)cc1Cl	16*	.	?	.	?	21
CCOC(=O)C(=CNc1ccc2c(c1)c1ccccc1n2CC)C(=O)OCC	-1	.	44%	.	52%	-5
COc1cccc(C(=O)NC2CCN(CC(=O)Nc3cccc(C)c3C)CC2)c1	1	.	5%	.	?	-4
Cc1cc(C)c(C#N)c(SCC(=O)c2ccc(Cl)cc2Cl)n1	-5	?	13µM*	?	10µM*	-16
COC(=O)c1cc(NS(=O)(=O)c2ccc(NC(C)=O)cc2)ccc1Cl	1	-7%[46.1 µM]	2%	7%	21%	-13
CN(C)CCCNC(=O)/C(=C\c1ccc(-c2cccc([N+](=O)[O-])c2)o1)NC(=O)c1ccccc1	2	?	?	-26%	11%	-3
CS(=O)(=O)c1cnc(-c2ccccc2)nc1-c1ccc(Cl)c(Cl)c1	-5	?	10%	?	14%	4
O=C(NCc1ccccc1F)c1ccc2ccccc2n1	9	4%[46.1 µM]	22%	?	33%	13
O=C(Cc1cc(=O)[nH][nH]1)N/N=C/C(Cl)=C/c1ccccc1	-1	?	1.2µM*!	5%	62%	-10
O=C(CCS(=O)(=O)c1ccccc1)Nc1nc(-c2cccs2)cs1	10	?	5%	-29%	-56%	13
SMILES	Cycloheximide cs	MARV entry inh	Pf growth 48h	LASV entry inh	Pf growth 96h	Shiga toxin inh
NC(=O)c1sc2cc(C(F)(F)F)cnc2c1-c1ccccc1	-1	0%[46.1 µM]	?	-2%	8.3µM*	-4
Cc1ccc(-n2c(=O)c3oc4ccccc4c3n(CC(=O)Nc3ccc(F)c(Cl)c3)c2=O)cc1C	.	.	.	4%[46.1 µM]	.	.
CCn1cnc2cc(NCc3ccncc3)ccc21	1	18%	10%	-6%	.	32
CC(C)=CCN1CCN(CC#Cc2ccccc2)CC1CCO (configuration not stated)	-2	.	?	.	42%	-14
O=C(CCSCc1cccc(F)c1)NCc1ccc(F)cc1	-1	.	5%	.	?	-11
N/C(=N\OC(=O)C(c1ccccc1)c1ccccc1)c1ccccn1	22*	-16%	13µM*	?	15%	49*
Cc1c(N2C(=O)c3ccc(Br)cc3C2=O)c(=O)n(-c2ccccc2)n1C	-3	13%	13%	5%	?	-11
O=C(COc1ccc(Cl)cc1Cl)NC(=O)N1CCOCC1	35*	15%	94%	?	.	93*
COc1ccc(CC2(C)OC(c3ccc(C)cc3)=NN2C(C)=O)cc1 (configuration not stated)	-2	1%	?	?	?	10
CC(C)N(Cc1ccccc1)C(=O)COC(=O)C1CCN(S(=O)(=O)c2ccc3c(c2)OCCO3)CC1	.	4%[46.1 µM]	-16%	-15%	?	.
COc1ccc(C2(CNC(=O)c3cccc([N+](=O)[O-])c3)CCCCC2)cc1OC	-1	?	?	0%	5.9µM*	-13
Cc1ccc(NC(=O)COC(=O)c2cc(Cl)cc(Cl)c2)c(Br)c1	-5	-13%	20%	-3%	-28%	-10
O=S(=O)(NCC(c1cccnc1)N1CCN(c2ccc(F)cc2)CC1)c1cccs1 (configuration not stated)	-2	.	?	.	-30%	16
O=C(/C=C/Nc1ccccc1C(=O)O)c1cccs1	33*	?	60%	12%	-30%	75*
CCOC(=O)CC1COCCN1Cc1cn[nH]c1-c1ccc2c(c1)OCO2 (configuration not stated)	-2	3%[46.1 µM]	-2%	?	40%	-10
Cn1c(=O)cc(SCC(=O)NCCC2=CCCCC2)c2ccc(Cl)cc21	-4	?	-7%	-8%	15µM*	-9
COc1ccc(/C=C/C(=O)Nc2ccc(NC(C)=O)cc2)cc1S(=O)(=O)N1CCOCC1	2	.	?	.	?	17
COC(=O)c1c(C)[nH]c(C(=O)OC(C)C(=O)N(C)C2CCCCC2)c1C (configuration not stated)	.	0%	?	?	?	.
O=C(CSc1nnc(-c2ccccc2O)o1)Oc1ccc(Br)cc1	-2	4%	-1%	0%	.	-13
Cc1ccc(-n2nnc3c(=O)oc4ccccc4c32)cc1	-2	1%	33%	-3%	170%	-3
CCn1cc(C(=O)N2CCc3ccccc32)c(=O)c2cc(S(=O)(=O)N3CCCC3)ccc21	-3	?	?	8%	12µM*	-15
Cc1ccc2[nH]c(C(=O)O)c(-c3ccccc3)c2c1	-3	21%[46.1 µM]	7%	0%	7.4µM*	-11
COC(=O)Cn1c(C(=O)N2CCCC2)cc2c1C[C@H]1CN(C(=O)c3ccccc3)[C@@](Cc3ccc(F)cc3)(C(=O)OC)[C@@H]21	-2	7%	5.2µM*	-10%	8.3µM*	-10
CCCCc1ccc(-c2ccc(Br)cc2)nc1	35*	-15%	i	?	?	86*

Screening data from PubChem.
